Each structure is given as a SMILES string. This is part of a sample that, as a whole, favours compounds with a hit. Of some 83,000 tested, about 20% had one in any assay.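 A percent growth of 40 corresponds to 60% growth inhibition; 0 means no net growth; -100 means all cells died. Active threshold: below 10.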 A number with no mark means an inactive call. Activity calls are given as the source filed them.

In the first experiment the test system is SF-295 CNS. The experiment in a line: NCI-60 one-dose screen, 48 h (100 = growth as untreated, 0 = no growth, -100 = all killed). The following applies: 10 µM unless noted.
With `CSc1nc(NCCN2CCOCC2)c(C#N)c(-c2cccc([N+](=O)[O-])c2)n1`, the growth is 99.1%. With `N#Cc1c(-c2ccc(Cl)cc2)nc(N=Nc2c(O)[nH]c3ccc(Cl)cc23)nc1N1CCOCC1`, the growth was 102%. With `Cc1ccc(NS(=O)(=O)c2ccc(-c3cnc(C4CC4)o3)cc2)cc1C`, the growth was 10.3%.

`Oc1ccccc1-c1nnc(CNc2ccc(Cl)cc2)o1`: the growth was 40.6%.

The next experiment relates to SF-539 CNS. Described as above. The following applies: 10 µM unless noted.
For the compound `N#C/C(=C\c1ccc(-c2ccc(Cl)c(Cl)c2)o1)c1nc(-c2ccco2)cs1`, the growth is 101%. On the same count and under the same terms, next, `CC(C)C1=C[C@@]23CC[C@@H]4[C@](C)(CCC[C@@]4(C)C(=O)N4CCCNCC4)[C@H]2C[C@@H]1[C@H]1C(=O)CCC(=O)[C@H]13`: 93.7%; `COc1ccc(CCNc2nc(SC)nc(-c3cccc([N+](=O)[O-])c3)c2C#N)cc1OC`: 74.6%. On the same count and under the same terms, next, `Cc1cc(NS(=O)(=O)c2ccc(-c3cnc(C4CC4)o3)cc2)ccc1Cl`: -28.6% (active); `COc1ccc(-c2cc(C(=O)N=Nc3c(O)[nH]c4ccc(Br)cc34)no2)cc1`: 95.9%. For `CCCOc1cc2ccccc2cc1C(=O)Nc1nc(NC)c2c(ccc3nccc32)[nH]1`, the growth is -76.9% (active).

Take `CCCCN(CCCC)CCCn1c(-c2ccccc2)ccc1-c1ccccc1`: the growth was 67.4%. In the case of `Cc1nc2ccccc2n1C(=O)C[C@@H]1NC(=S)NC1=O`, the growth was 98.6%. The same measure, in the same setting: as for `N#CCCN=Nc1c(O)[nH]c2ccc([N+](=O)[O-])cc12`, the figure is 94.9%; as for `Cc1cc(N2CCOCC2)nc(NCc2cc(Nc3ccnc4cc(Cl)ccc34)ccc2F)n1`, -80.4% (active); as for `Nc1n[nH]c2ccc([C@@H]3Nc4cc5c(cc4[C@H]4C6CCC(C6)[C@@H]34)C(=O)NC5)cc12` (stereo not given in full), -24.9% (active).

Turning to `c1ccc(-c2c(-c3ccccc3)[n+](Cc3ccc4ccccc4c3)c(-c3ccc(-c4nc5ccccc5s4)cc3)n2Cc2ccc3ccccc3c2)cc1`, the growth was -88.9% (active).

With `C=CC(=O)Nc1cccc(-c2nc(SC)nc(NCc3ccccc3)c2C#N)c1`, the growth is 67.7%. Still for that read-out and setting: next, `CCCOc1ccc2nc(NC(=O)OC)[nH]c2c1`: 7.37% (active). Same read-out and setting: next, `COc1cccc(/C=C2\Oc3cc(OCCN4CCCC4)ccc3C2=O)c1`: 88.9%. Still for that read-out and setting: next, `COc1ccc(/C=C2\Oc3cc(OCCCCN4CCCC4)ccc3C2=O)cc1`: 42.4%; `COc1cccc(-c2nn(C(C)(C)C)cc2-c2ccnc(NCCCNS(=O)(=O)c3cccc4ccccc34)c2)c1`: 113%. Consider `COc1cccc(-c2nc3sccn3c2-c2ccnc(NCCCNS(=O)(=O)c3c(Cl)cccc3Cl)c2)c1`, for which the growth is 95%. Regarding `O=C1c2cc3c(cc2-c2c1c1cc(F)c(F)cc1c(=O)n2CCCn1ccnc1)OCO3`, the growth was -19.7% (active).

Take `O=C(/C=C/c1cccc(Cl)c1)c1ccc(O)c(CN2CCN(c3cc4c(cc3F)c(=O)c(C(=O)O)cn4C3CC3)CC2)c1`: the growth was 40.9%. Same read-out and setting: as for `CCCn1c(=O)[nH]c(N)c([C@H]2c3ccccc3Oc3[nH]c(=O)n(CCC)c(=O)c32)c1=O`, the figure is 100%; as for `N#CCCN=Nc1c(O)[nH]c2ccc(F)cc12`, 105%.

As to `COc1ccc(-c2n[nH]nc2-c2csc3ccccc23)cc1OC`, the growth is -2.39% (active). Same read-out and setting: next, `COc1cc(/C=C/c2cc(O)c3cc(C(C)=O)c(=O)oc3c2)cc2c1O[C@]1(C)CC[C@@H](O)C(C)(C)[C@H]1C2`: -33.3% (active); `O=C(N=Nc1c(O)[nH]c2ccc(Br)cc12)c1cc(-c2ccccc2)on1`: 97.6%. In the case of `CSc1nc(NCc2ccccc2)c(C#N)c(-c2cccc([N+](=O)[O-])c2)n1`, the growth was 104%. Consider `O=S(=O)(Nc1ccc(Cl)c(F)c1)c1ccc(-c2cnc(C3CC3)o2)cc1`, for which the growth was -15.5% (active). As to `CC1(C)CC[C@]2(C(=O)Nc3ccccn3)CC[C@]3(C)C(=CC[C@@H]4[C@@]5(C)C/C(=C/c6cccnc6)C(=O)C(C)(C)[C@@H]5CC[C@]43C)[C@H]2C1`, the growth is 51.6%. On the same count and under the same terms, as for `O=S(=O)(Nc1ccc(Br)c(Cl)c1)c1ccc(-c2cnc(C3CC3)o2)cc1`, the figure is -19.8% (active); as for `C=C(C)[C@@H]1CC[C@]2(C(N)=O)CC[C@]3(C)[C@H](CC[C@@H]4[C@@]5(C)C/C(=C/c6ccco6)C(=O)C(C)(C)[C@@H]5CC[C@]43C)[C@@H]12`, 98.6%; as for `Cc1nc2c3c(-c4ccccc4)c(-c4ccccc4)oc3ncn2n1`, 90.2%.

The values are drawn from PubChem BioAssay (NCI).
